# Test results from PMC7862700, “An all-to-all approach to the identification of sequence-specific readers for epigenetic DNA modifications on cytosine”.
# Tests used:
# Assay in all cases: DAPPL (digital affinity profiling via proximity ligation, sequencing); 10 mM Tris-HCl pH 7.5, 50 mM NaCl, 1 mM DTT, 4% glycerol, room temperature, 30 min; GST-TFs on glutathione beads, 16-mer random dsDNA library, 0.1% formaldehyde crosslink after washing; high values mean tight binding
# [1] = biological target: T1, FEV (Homo sapiens, UniProt Q99581 1-238); conditions: protein: recombinant; tags: N-terminal GST; dsDNA, one strand shown
# T1 sequence: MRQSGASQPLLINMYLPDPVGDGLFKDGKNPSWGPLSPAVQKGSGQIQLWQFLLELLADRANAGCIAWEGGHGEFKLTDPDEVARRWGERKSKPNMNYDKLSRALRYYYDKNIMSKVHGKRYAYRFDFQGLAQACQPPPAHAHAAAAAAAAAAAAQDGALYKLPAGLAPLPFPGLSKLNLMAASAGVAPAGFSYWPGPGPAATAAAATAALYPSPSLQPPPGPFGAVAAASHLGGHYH
# Procedure, shortened: (§1)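 The binding signal reported is, for every hexamer, its read frequency for a factor over its read frequency for the tag-only sample. Reads came from pools of yeast-expressed, GST-fused human transcription factors on glutathione beads, barcoded with DNA and mixed with that sample, which were incubated with 200 nmole of a random double-stranded 16-mer DNA library in Tris/NaCl/DTT/glycerol buffer at room temperature for 30 min. After washing, the pools were crosslinked with 0.1% formaldehyde, proximity-ligated with BsaI/T4 ligase for 1 h at 37 °C, PCR-amplified and sequenced on an Illumina NextSeq500.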
# [2] = biological target: ETV5 (Homo sapiens, UniProt P41161 1-510); conditions: protein: recombinant; tags: N-terminal GST; dsDNA, one strand shown
# Procedure, shortened: as §1
# [3] = biological target: HSF1 (Homo sapiens, UniProt Q00613 1-529); conditions: protein: recombinant; tags: N-terminal GST; chain copies: 3; dsDNA, one strand shown
# Procedure, shortened: as §1
# [4] = biological target: T2, SPIC (Homo sapiens, UniProt Q8N5J4 1-248); conditions: protein: recombinant; tags: N-terminal GST; dsDNA, one strand shown
# T2 sequence: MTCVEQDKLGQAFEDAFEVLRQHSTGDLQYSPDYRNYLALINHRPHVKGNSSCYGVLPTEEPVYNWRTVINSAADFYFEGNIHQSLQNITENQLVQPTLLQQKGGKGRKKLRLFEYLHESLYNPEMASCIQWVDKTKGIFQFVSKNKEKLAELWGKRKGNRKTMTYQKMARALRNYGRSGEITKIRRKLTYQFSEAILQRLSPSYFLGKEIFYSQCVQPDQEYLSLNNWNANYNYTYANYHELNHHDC
# Procedure, shortened: as §1
# [5] = biological target: ELF4 (Homo sapiens, UniProt Q99607 1-663); conditions: protein: recombinant; tags: N-terminal GST; dsDNA, one strand shown
# Procedure, shortened: as §1
# [6] = biological target: T3, ELK4 (Homo sapiens, UniProt P28324-2 1-405); conditions: protein: recombinant; tags: N-terminal GST; dsDNA, one strand shown
# T3 sequence: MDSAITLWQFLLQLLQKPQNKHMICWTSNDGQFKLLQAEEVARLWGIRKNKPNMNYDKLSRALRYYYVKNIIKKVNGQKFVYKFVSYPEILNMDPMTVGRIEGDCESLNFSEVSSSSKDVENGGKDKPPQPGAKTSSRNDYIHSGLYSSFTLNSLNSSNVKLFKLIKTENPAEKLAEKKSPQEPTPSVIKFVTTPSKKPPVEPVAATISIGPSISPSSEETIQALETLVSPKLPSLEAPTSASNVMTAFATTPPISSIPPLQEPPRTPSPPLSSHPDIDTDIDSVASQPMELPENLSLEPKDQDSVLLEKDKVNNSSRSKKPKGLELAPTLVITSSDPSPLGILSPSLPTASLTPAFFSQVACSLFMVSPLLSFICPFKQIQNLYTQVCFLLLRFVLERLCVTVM
# Procedure, shortened: as §1
# [7] = biological target: T4, ETV2 (Homo sapiens, UniProt O00321 1-342); conditions: protein: recombinant; tags: N-terminal GST; dsDNA, one strand shown
# T4 sequence: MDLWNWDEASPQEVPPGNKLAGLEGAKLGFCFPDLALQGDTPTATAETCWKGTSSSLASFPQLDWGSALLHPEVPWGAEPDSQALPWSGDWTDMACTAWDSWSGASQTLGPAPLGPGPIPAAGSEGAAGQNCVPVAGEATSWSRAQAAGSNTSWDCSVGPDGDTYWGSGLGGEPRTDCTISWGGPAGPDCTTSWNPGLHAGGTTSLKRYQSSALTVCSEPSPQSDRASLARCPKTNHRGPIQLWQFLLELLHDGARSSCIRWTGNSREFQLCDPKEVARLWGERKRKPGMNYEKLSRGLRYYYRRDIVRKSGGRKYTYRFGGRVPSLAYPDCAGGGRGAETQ
# Procedure, shortened: as §1
# [8] = biological target: T5, ELF3 (Homo sapiens, UniProt P78545 1-371); conditions: protein: recombinant; tags: N-terminal GST; dsDNA, one strand shown
# T5 sequence: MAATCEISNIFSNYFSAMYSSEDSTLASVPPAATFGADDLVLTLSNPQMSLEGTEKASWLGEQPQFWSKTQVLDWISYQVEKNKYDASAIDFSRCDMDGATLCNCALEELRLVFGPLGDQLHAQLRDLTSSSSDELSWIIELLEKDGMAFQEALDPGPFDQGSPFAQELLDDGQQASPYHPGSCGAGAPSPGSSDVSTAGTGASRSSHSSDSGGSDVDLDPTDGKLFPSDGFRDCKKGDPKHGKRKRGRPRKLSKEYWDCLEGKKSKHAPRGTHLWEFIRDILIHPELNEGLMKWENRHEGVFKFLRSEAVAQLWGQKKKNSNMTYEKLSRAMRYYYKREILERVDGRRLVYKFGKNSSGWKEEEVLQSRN
# Procedure, shortened: as §1
# [9] = biological target: CRX (Homo sapiens, UniProt O43186 1-299); conditions: protein: recombinant; tags: N-terminal GST; dsDNA, one strand shown
# Procedure, shortened: as §1
# [10] = biological target: ETV1 (Homo sapiens, UniProt P50549 1-477); conditions: protein: recombinant; tags: N-terminal GST; dsDNA, one strand shown
# Procedure, shortened: as §1
# HSF1, sequence (Q00613 whole entry): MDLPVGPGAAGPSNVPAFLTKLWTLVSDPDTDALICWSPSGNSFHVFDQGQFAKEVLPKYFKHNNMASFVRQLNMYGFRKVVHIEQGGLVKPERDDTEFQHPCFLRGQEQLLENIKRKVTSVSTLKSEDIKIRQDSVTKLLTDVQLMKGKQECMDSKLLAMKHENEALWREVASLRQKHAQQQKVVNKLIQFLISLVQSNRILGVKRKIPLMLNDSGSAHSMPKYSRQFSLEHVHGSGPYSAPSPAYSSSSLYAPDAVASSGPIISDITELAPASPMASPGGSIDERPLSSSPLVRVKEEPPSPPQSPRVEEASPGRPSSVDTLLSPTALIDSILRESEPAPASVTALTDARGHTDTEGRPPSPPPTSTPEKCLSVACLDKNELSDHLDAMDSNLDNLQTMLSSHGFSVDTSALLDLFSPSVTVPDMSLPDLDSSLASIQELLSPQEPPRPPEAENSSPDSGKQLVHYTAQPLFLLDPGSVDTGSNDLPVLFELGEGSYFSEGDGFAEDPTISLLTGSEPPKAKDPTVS
# ETV1, sequence (P50549 whole entry): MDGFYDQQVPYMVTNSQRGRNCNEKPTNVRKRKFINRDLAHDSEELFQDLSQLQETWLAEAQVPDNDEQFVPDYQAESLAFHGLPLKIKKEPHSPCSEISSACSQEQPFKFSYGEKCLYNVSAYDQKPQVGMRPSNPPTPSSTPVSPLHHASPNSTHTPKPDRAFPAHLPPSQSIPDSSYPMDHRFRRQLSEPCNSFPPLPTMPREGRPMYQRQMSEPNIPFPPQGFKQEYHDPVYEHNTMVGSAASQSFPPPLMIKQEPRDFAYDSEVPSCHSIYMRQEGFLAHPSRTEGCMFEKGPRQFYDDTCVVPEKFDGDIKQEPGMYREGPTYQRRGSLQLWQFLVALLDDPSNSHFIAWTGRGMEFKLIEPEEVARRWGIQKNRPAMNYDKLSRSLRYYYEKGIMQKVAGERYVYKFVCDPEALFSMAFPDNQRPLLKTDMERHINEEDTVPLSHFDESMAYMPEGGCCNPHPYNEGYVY
# CRX, sequence (O43186 whole entry): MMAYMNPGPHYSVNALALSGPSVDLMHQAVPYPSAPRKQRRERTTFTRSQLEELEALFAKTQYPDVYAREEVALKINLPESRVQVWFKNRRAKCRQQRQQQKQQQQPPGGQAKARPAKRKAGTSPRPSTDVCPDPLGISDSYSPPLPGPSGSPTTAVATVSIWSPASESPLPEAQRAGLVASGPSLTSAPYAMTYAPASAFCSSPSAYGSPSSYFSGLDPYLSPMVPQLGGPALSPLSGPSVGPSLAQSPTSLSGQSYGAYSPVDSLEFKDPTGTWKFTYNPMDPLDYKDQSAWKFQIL
# ETV5, sequence (P41161 whole entry): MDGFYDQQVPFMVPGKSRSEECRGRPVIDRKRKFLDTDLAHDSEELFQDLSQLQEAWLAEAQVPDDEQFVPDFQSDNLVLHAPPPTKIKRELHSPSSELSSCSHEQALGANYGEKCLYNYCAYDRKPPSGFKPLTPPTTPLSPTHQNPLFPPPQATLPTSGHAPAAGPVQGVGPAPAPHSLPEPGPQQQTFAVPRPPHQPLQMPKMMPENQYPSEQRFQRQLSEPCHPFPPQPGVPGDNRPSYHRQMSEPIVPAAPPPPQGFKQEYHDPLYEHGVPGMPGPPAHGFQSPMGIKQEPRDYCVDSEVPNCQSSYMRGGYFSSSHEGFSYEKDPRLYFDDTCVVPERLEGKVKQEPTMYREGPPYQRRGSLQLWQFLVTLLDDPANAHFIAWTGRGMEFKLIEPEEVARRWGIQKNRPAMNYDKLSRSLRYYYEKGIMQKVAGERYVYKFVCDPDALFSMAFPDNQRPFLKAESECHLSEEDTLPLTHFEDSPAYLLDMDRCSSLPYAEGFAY
# ELF4, sequence (Q99607 whole entry): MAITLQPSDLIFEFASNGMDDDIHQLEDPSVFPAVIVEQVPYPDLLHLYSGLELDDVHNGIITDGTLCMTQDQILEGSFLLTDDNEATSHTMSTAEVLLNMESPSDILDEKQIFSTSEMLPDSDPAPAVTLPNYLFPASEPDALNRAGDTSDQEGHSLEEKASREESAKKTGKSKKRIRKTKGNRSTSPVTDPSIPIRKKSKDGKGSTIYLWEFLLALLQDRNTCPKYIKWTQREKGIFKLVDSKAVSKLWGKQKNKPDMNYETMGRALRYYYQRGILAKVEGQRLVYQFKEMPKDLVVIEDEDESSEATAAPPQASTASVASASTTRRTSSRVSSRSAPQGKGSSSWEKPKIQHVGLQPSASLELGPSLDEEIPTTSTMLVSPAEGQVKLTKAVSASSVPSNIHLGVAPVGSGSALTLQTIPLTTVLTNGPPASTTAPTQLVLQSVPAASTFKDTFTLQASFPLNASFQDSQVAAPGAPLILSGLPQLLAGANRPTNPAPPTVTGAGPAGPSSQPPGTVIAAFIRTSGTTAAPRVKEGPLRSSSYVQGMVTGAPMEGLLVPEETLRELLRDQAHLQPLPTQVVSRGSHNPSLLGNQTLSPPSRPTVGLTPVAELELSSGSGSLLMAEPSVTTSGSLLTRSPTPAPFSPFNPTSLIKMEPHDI
sequence,measurement,setting,value
CCCTAA,binding signal,[1],"1.18 fold enrichment (6-mer frequency, TF over GST control)"
same,binding signal,[2],"1.28 fold enrichment (6-mer frequency, TF over GST control)"
same,binding signal,[3],"1.29 fold enrichment (6-mer frequency, TF over GST control)"
same,binding signal,[4],"1.24 fold enrichment (6-mer frequency, TF over GST control)"
same,binding signal,[5],"1.28 fold enrichment (6-mer frequency, TF over GST control)"
same,binding signal,[6],"1.28 fold enrichment (6-mer frequency, TF over GST control)"
same,binding signal,[7],"1.23 fold enrichment (6-mer frequency, TF over GST control)"
same,binding signal,[8],"1.25 fold enrichment (6-mer frequency, TF over GST control)"
same,binding signal,[9],"1.71 fold enrichment (6-mer frequency, TF over GST control)"
same,binding signal,[10],"1.23 fold enrichment (6-mer frequency, TF over GST control)"
